Compound activity: PubChem BioAssay, National Center for Advancing Translational Sciences (NCATS)
This is one part of a sample in which hits are shown more often than they occur.
RECQ1 inh: blocks DNA unwinding by human RECQ1; P46063; RECQ1 DNA unwinding, red fluorescence kinetic read; Potency, µM (titrated, usually from 57.3 µM), usual class: inhibitors; actives 0.54% (n = 240,000); AID 2549; note: nearly all actives have a fitted effect of over 30% in size
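50 nM RECQ1T1 preincubated 15 min with compound in Tris pH 8.0 buffer with MgCl2, DTT, Tween-20 and 2.5 ug/ml poly(dI-dC); started with 200 nM TAMRA/BHQ-2 forked duplex and 2 mM ATP. Unwinding read as fluorescence (525/598 nm), two reads 2 h apart.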
BLM inh: blocks DNA unwinding by human BLM helicase. P54132. recombinant BLM DNA unwinding, fluorescence dequenching. Potency, µM (doses to about 56.1 µM), actives largely listed as inhibitors. actives 0.2% (n = 350,000). AID 2528; note: nearly all actives have a fitted effect of over 35% in size
GoLoco inh red: RGS12 GoLoco-Gai1 interaction inhibition. P63096. Gai1:RGS12 GoLoco peptide FP, rhodamine, 10 min. Potency, µM (doses to about 61.6 µM), hits mostly inhibitors. actives 0.44% (n = 230,000). AID 880; active = well fitted inhibition curve with a large enough effect, not every such curve was filed as active; inactive = no such curve, though single readings can be large or run the other way; note: nearly all actives have a fitted effect of over 30% in size
Target sequence (P63096 whole entry, looked up): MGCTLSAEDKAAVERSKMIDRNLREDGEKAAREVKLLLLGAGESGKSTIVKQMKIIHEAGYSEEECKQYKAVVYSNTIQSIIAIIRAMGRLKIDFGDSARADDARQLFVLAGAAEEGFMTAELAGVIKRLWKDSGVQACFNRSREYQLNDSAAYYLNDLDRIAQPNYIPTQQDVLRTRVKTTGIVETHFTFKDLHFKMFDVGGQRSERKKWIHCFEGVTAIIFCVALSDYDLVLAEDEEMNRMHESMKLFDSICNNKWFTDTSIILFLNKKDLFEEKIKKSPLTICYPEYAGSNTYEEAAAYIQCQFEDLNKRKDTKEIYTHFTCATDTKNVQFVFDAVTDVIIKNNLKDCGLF
APEX1 inh: inhibitors of human APE1 endonuclease; Potency, µM (series often up to 65.8 µM), hits mostly inhibitors; AID 2517; P27695; recombinant APE1, TAMRA/BHQ-2 abasic DNA cleavage fluorescence; actives 0.35% (n = 350,000); note: nearly all actives have a fitted effect of over 55% in size
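Compound pre-exposure to 0.75 nM APE1, 15 min at ambient temperature. Reaction initiated with 50 nM TAMRA/BHQ-2 THF substrate, read immediately in kinetic mode, 525 nm excitation, 598 nm emission.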
L3MBTL1 inh: L3MBTL1 (human) inhibition | Q9Y468 | AlphaScreen L3MBTL1–H3K9me1 peptide binding | Potency, µM (titrated, usually from 57.1 µM), hits mostly inhibitors | actives 0.66% (n = 230,000) | AID 485360; note: nearly all actives have a fitted effect of over 60% in size
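Read-out is AlphaScreen signal from streptavidin donor and nickel chelate acceptor beads (10 ug/mL final each) bridging L3MBTL1 (50 nM) and biotinylated K9-monomethylated H3(1-15) peptide (75 nM), after 30 min compound exposure at room temperature.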
JMJD2E inh: blocks human JMJD2E demethylase activity. JMJD2E catalytic domain, FDH-coupled NADH fluorescence (FDH is formaldehyde dehydrogenase). Potency, µM (highest dose often 57.1 µM), most hits filed as inhibitors. actives 1.6% (n = 230,000); active = well fitted inhibition curve with a large enough effect, not every such curve was filed as active; inconclusive = small, poorly fitted or top-dose-only effect, or another doubt; inactive = no such curve, though single readings can be large or run the other way; note: nearly all actives have a fitted effect of over 50% in size
Large screens that a line does not name were inactive; ! = not active in a repeat. Unless noted, calls come from the whole dose curve; as a rule, active = well fitted curve in the direction sought with a large enough effect; inconclusive = small, poorly fitted or top-dose-only effect, or another doubt; inactive = no such curve, though single readings can be large; an effect the other way counts as inactive or inconclusive.

O=C1C(NS(=O)(=O)c2ccc(Cl)cc2)=C(N2CCCCC2)C(=O)c2ccccc21	L3MBTL1 inh 25.1µM
Cc1ccn2c(Nc3ccc4c(c3)OCO4)c(-c3ccccn3)nc2c1	L3MBTL1 inh 8.91µM
COc1cccc(/C=N/NC(=O)C(C)n2nc(C)c([N+](=O)[O-])c2C)c1O (stereo not drawn)	JMJD2E inh 14.1µM
C[C@](N)(C(=O)O)c1ccc(-c2nn[nH]n2)cc1	APEX1 inh inconclusive (no result: L3MBTL1 inh)
CC(=O)OCC(NC(=O)C(COCc1ccccc1)NC(=O)OC(C)(C)C)C1OC(n2ccc(=O)[nH]c2=O)C(OC(C)=O)C1OC(C)=O (stereo not drawn)	none (no result: GoLoco inh red, L3MBTL1 inh, JMJD2E inh)
CC1CCC(C(C)C)C(OP(=O)(c2ccccc2)C(O)c2ccncc2)C1 (stereo not drawn)	JMJD2E inh 17.8µM (no result: L3MBTL1 inh)
Cc1[nH]nc2c1C(c1ccc(-c3ccc(Cl)cc3)o1)C(C#N)=C(N)O2 (stereo not drawn)	none
COCCn1c(=NC(=O)c2ccc(S(=O)(=O)N3CCCc4ccccc43)cc2)sc2cc(S(C)(=O)=O)ccc21	none
CCOc1ccc(NC(=O)CC2C(=O)N(c3cccc(C)c3)C(=O)N2CCC2=CCCCC2)cc1 (stereo not drawn)	none (no result: RECQ1 inh, GoLoco inh red, APEX1 inh, L3MBTL1 inh, JMJD2E inh)
CCCCCCCn1c2c(c(=N)c3c1CCC3)CCCC2	JMJD2E inh 3.5µM
CCOC(=O)c1c(C)n(S(=O)(=O)c2ccc(C)cc2)c2ccc(NS(=O)(=O)c3ccc(C)cc3)cc12	none (no result: RECQ1 inh, GoLoco inh red, APEX1 inh, L3MBTL1 inh, JMJD2E inh)
Oc1ccc2ccccc2c1C=Nc1ccccc1Br	none (no result: RECQ1 inh, GoLoco inh red, JMJD2E inh)
Nc1nnc(CC(=O)N/N=C/c2cc([N+](=O)[O-])cc(Br)c2O)s1	RECQ1 inh inconclusive, L3MBTL1 inh inconclusive, JMJD2E inh 11µM
Cc1cc(C)cc(NC(=S)Nc2cccc3cnccc23)c1	JMJD2E inh 20µM
O=c1cnc2cnc(N3CCNCC3)nc2n1Cc1ccc(F)cc1	GoLoco inh red 8.9µM (no result: L3MBTL1 inh, JMJD2E inh)
CC1CCCCC1NC(=S)NC(=O)c1ccccc1Cl (stereo not drawn)	none (no result: RECQ1 inh, BLM inh, GoLoco inh red, JMJD2E inh)
Cc1ccc(CNc2cccc(N3CCCCC3)c2)cc1	none (no result: RECQ1 inh, BLM inh, GoLoco inh red, L3MBTL1 inh, JMJD2E inh)
CCC12CN3CC(CC)(CN(C1)C3c1c[nH]c3ccccc13)C2=O (stereo not drawn)	none (no result: RECQ1 inh, GoLoco inh red, APEX1 inh, L3MBTL1 inh, JMJD2E inh)
O=C(CNC(=O)C1COc2ccccc2O1)N/N=C/c1ccc(O)cc1O (stereo not drawn)	APEX1 inh inconclusive, JMJD2E inh 28.2µM
CCc1ccc(S(=O)(=O)c2nnn3c2nc(N2CCN(c4ccccc4)CC2)c2cc(Cl)ccc23)cc1	none (no result: RECQ1 inh, GoLoco inh red, APEX1 inh, L3MBTL1 inh, JMJD2E inh)
O=C(CCCCCNC(=O)c1ccccc1)N/N=C/c1ccc(O)cc1O	JMJD2E inh 20µM
COCCn1c(=NC(=O)c2ccc(S(=O)(=O)N3CCc4ccccc4C3)cc2)sc2cc(S(N)(=O)=O)ccc21	JMJD2E inh 3.98µM
Oc1ccc(/C=N/Nc2nc(-c3cccnc3)nc3ccccc23)c(O)c1	APEX1 inh inconclusive, JMJD2E inh 22µM
O=C(CNC(=O)C(c1ccccc1)c1ccccc1)N/N=C/c1ccc(O)cc1O	JMJD2E inh 20µM
CC1(C)OC1COc1c2ccoc2cc2oc(=O)ccc12 (stereo not drawn)	JMJD2E inh 32µM
COc1ccc(C(=O)Nc2nnc(Cc3cccs3)s2)cc1OC	none
C=C(C)C(=O)/C=C/CCC/C=C/C(=O)OCC	none (no result: L3MBTL1 inh)
C=CC1=C(C)C2=CC3=NC(=C(CC(=O)[O-])C4=NC(=C(C)C4=C([O-])[O-])C=c4[n-]c(c(C)c4CC)=CC1=N2)C(CCC(=O)[O-])C3C.[Cu+2].[Na+].[Na+].[Na+] (stereo not drawn)	APEX1 inh 0.398µM (no result: RECQ1 inh, BLM inh, GoLoco inh red, L3MBTL1 inh, JMJD2E inh)
NC(N)=Nc1nc2ccc([N+](=O)[O-])cc2[nH]1	GoLoco inh red 0.35µM!
O=C(C[n+]1ccccc1)Nc1c(Cl)cc(Cl)cc1Cl	L3MBTL1 inh 11.2µM
CC1(C)C2CCC(C2)C1(C)N=C1OC(CCl)CS1 (stereo not drawn)	BLM inh 4.5µM
CN1CCc2c(sc3c2C(=O)NC(c2ccccn2)N3)C1 (stereo not drawn)	RECQ1 inh inconclusive, GoLoco inh red 28.2µM, APEX1 inh inconclusive, L3MBTL1 inh inconclusive, JMJD2E inh inconclusive
COc1ccc(NC(=O)CN(C)C(=O)c2cc(-c3ccccc3)nc3ccccc23)cc1	none (no result: RECQ1 inh, BLM inh, GoLoco inh red, JMJD2E inh)
O=C(/C=C\c1ccco1)Nc1cc([N+](=O)[O-])ccc1F	none
c1ccc2c3c(cc(N4CCOCC4)c2c1)OC1(N2CCOCC2)CCCCC1O3 (stereo not drawn)	L3MBTL1 inh 28µM, JMJD2E inh inconclusive
